A structure can be active in one record and inactive in another. Active and inactive are the calls of the source. Rule for the calls: active = hit-call score of the fitted dose curve at least 0.9, where 1 is the maximum; inactive = score below 0.9.
read-out: Tumor necrosis factor (Homo sapiens) (UniProt P01375); assay: BSK_LPS_TNFa: BioMAP Diversity Plus: LPS Assay for Tumour Necrosis Factor alpha (TNFa) Biomarker Activity (AID 2283085); conditions: primary human HUVEC with PBMC; actives raise or lower the signal
Description: BSK_LPS is a cell-based, multiplexed-readout assay that uses umbilical vein endothelium and peripheral blood mononuclear cells, a human vascular primary cell co-culture, with measurements taken at 24 hours after chemical dosing in a 96-well plate.BSK_LPS_TNFa is an assay component measured in the BSK_LPS assay. It measures TNF-a antibody related to regulation of gene expression using ELISA technology.Data from the assay component BSK_LPS_TNFa was analyzed into 1 assay endpoint. This assay endpoint, BSK_LPS_TNFa, was analyzed with bidirectional fitting relative to DMSO as the negative control and baseline of activity. Using a type of binding reporter, gain or loss-of-signal activity can be used to understand changes in the signaling as they relate to the gene TNF. Furthermore, this assay endpoint can be referred to as a primary readout, because this assay has produced multiple assay endpoints where this one serves a signaling function. To generalize the intended target to other relatable targets, this assay endpoint is annotated to the cytokine intended target family, where the subfamily is inflammatory factor.
The levels of cell surface (or secreted, indicated by the prefix "s") biomarker endpoints were measured by ELISA. Overt cytotoxicity to cells in confluent adherent cultures (all systems other than the BT system) was assessed by measuring total protein levels using sulforhodamine B (SRB) staining in parallel cultures at the time of biomarker measurements, indicated as SRB endpoints. For proliferation assays for adherent cell types, individual cell types are cultured at sub-confluence and relative cell numbers quantified by SRB staining at time points optimized for each system (48 h: 3C and CASM3C systems; 72 h: BT and HDF3CGF systems; 96 h: SAg system). SRB was performed by staining cells with 0.1% SRB after fixation with 10% TCA and reading wells at 560 nm.Viability and proliferation of PBMC (T cells) was quantified by Alamar Blue reduction for the SAg and BT systems. For PBMC viability (referred to as PBMC Cytotoxicity within the assay endpoint names), cells were plated (75,000/well in a 96-well plate) and then chemical samples added for 1 h before addition of activators, SEB and TSST-1 (20 ng/mL final concentration each). Cells were incubated for 90 h. Then, Alamar Blue (20 uL/well) (Invitrogen, Cat DAL1100) was added for 6 h, and the plates were read with a fluorescence microplate reader at 546/580 nm (excitation/emission). For PBMC proliferation, cells were plated and activated as above but incubated for only 16 h prior to addition of Alamar Blue. Plates were read after 6 h.

Tumor necrosis factor (Homo sapiens), sequence (P01375 whole entry, looked up): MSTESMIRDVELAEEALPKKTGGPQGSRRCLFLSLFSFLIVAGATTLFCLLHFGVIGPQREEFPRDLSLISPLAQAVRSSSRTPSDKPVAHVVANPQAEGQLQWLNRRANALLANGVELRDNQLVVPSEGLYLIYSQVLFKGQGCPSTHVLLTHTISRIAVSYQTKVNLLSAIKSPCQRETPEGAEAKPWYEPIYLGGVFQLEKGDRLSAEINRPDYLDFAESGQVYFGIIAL

| SMILES | AC50 | outcome |
| --- | --- | --- |
| COP(=O)(OC)OC=C(Cl)Cl | 4.96 µM (active) | – |
| CCOCN(C(=O)CCl)c1c(C)cccc1CC | 5.13 µM (active) | – |
| CCCN(CCC)c1c([N+](=O)[O-])cc(C(F)(F)F)cc1[N+](=O)[O-] | – | inactive |
| N#Cc1c(Cl)c(Cl)c(Cl)c(C#N)c1Cl | 0.134 µM (active) | – |
| Cc1[nH]c(=O)n(C(C)(C)C)c(=O)c1Cl | – | inactive |
| [2H]C1([2H])[n+]2ccccc2-c2cccc[n+]2C1([2H])[2H] | – | inactive |
| CCC(C)Nc1c([N+](=O)[O-])cc(C(C)(C)C)cc1[N+](=O)[O-] (stereo not given) | – | inactive |
| CC1(c2ccc(Oc3ccccc3)cc2)OC(=O)N(Nc2ccccc2)C1=O (stereo not given) | – | inactive |
| Oc1ccc(Cl)cc1Cc1ccccc1 | 32 µM (active) [middle of 7 runs] | – |
| O=S(=O)(O)C(F)(F)C(F)(F)C(F)(F)C(F)(F)C(F)(F)C(F)(F)C(F)(F)C(F)(F)F | 15 µM (active) | inactive |
| CCc1ccc(C(=O)NN(C(=O)c2cc(C)cc(C)c2)C(C)(C)C)cc1 | 14.2 µM (active) | – |
| O=C(O)C(F)(F)C(F)(F)C(F)(F)C(F)(F)C(F)(F)C(F)(F)C(F)(F)F | 9.76 µM (active) | inactive |
| CC(C)(C)C(O)/C(=C\c1ccc(Cl)cc1Cl)n1cncn1 (stereo not given) | – | inactive |
| CC(C)(C)C(O)C(Oc1ccc(Cl)cc1)n1cncn1 (stereo not given) | – | inactive |
| CCS(=O)(=O)c1cccnc1S(=O)(=O)NC(=O)Nc1nc(OC)cc(OC)n1 | 1.75 µM (active) | – |
| C#CCN1C(=O)COc2cc(F)c(N3C(=O)C4=C(CCCC4)C3=O)cc21 | – | inactive |
| COC(=O)c1ccccc1S(=O)(=O)NC(=O)N(C)c1nc(C)nc(OC)n1 | – | inactive |
| CNC(=O)/C=C(\C)OP(=O)(OC)OC | – | inactive |
| COP(=S)(OC)Oc1ccc(SC)c(C)c1 | – | inactive |

| SMILES | AC50 | outcome |
| --- | --- | --- |
| CCCN(CCOc1c(Cl)cc(Cl)cc1Cl)C(=O)n1ccnc1 | 0.875 µM (active) | – |
| Oc1cc(Cl)ccc1Oc1ccc(Cl)cc1Cl | 31.2 µM (active) [middle of 4 runs] | – |
| ClC1C(Cl)C(Cl)C(Cl)C(Cl)C1Cl (stereo not given) | 13.3 µM (active) | inactive |
| OCCOc1ccccc1 | – | inactive |
| O=[N+]([O-])/N=C1\NCCN1Cc1ccc(Cl)nc1 | – | inactive |
| CNC(=O)Oc1ccccc1OC(C)C | – | inactive |
| N#CN | – | inactive |
| CNC(=O)Oc1cccc(N=CN(C)C)c1 | – | inactive |
| COC(=O)c1ccccc1S(=O)(=O)NC(=O)Nc1nc(C)nc(OC)n1 | – | inactive |
| O=C(O)COc1ccc(Cl)cc1Cl | – | inactive |
| Clc1ccccc1-c1nnc(-c2ccccc2Cl)nn1 | – | inactive |
| CC[C@H](C)[C@H]1O[C@]2(C=C[C@@H]1C)C[C@@H]1C[C@@H](C/C=C(\C)[C@@H](O[C@H]3C[C@H](OC)[C@@H](O[C@H]4C[C@H](OC)[C@@H](O)[C@H](C)O4)[C@H](C)O3)[C@@H](C)/C=C/C=C3\CO[C@@H]4[C@H](O)C(C)=C[C@@H](C(=O)O1)[C@]34O)O2 (tested in a mixture with another compound) | 10.3 µM (active) | – |
| C[C@H]1[C@H](c2ccc(Cl)cc2)SC(=O)N1C(=O)NC1CCCCC1 | – | inactive |
| COC(=O)c1ccccc1CS(=O)(=O)NC(=O)Nc1nc(OC)cc(OC)n1 | – | inactive |
| CCOC1Oc2ccc(OS(C)(=O)=O)cc2C1(C)C (stereo not given) | – | inactive |
| CCC(C)(NC(=O)c1cc(Cl)c(C)c(Cl)c1)C(=O)CCl (stereo not given) | 12.3 µM (active) | – |
| COP(=S)(OC)Oc1ccc([N+](=O)[O-])cc1 | – | inactive |
| O=C(Nc1ccccc1)Nc1cnns1 | 18.4 µM (active) | – |
